Data published in PubChem BioAssay (NCI).
Compounds without any hit were thinned out: in the full panel of roughly 83,000, 20% have a hit.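 A percent growth of 40 corresponds to 60% growth inhibition; 0 means no net growth; -100 means all cells died. Active threshold: below 10.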 Calls of active or inactive are those of the source.

Experiments:
Experiment in all cases: NCI-60 one-dose screen, 48 h (100 = growth as untreated, 0 = no growth, -100 = all killed)
Conditions in all cases: 10 µM unless noted
DU-145 prostate = test system: DU-145 prostate
K-562 leukemia = test system: K-562 leukemia
MALME-3M melanoma = test system: MALME-3M melanoma
MDA-MB-231 breast = test system: MDA-MB-231 breast
SF-268 CNS = test system: SF-268 CNS
SF-295 CNS = test system: SF-295 CNS
SF-539 CNS = test system: SF-539 CNS
M14 melanoma = test system: M14 melanoma

Measured: growth

NN1C(=O)CSC1=S
inactive: DU-145 prostate 108% | K-562 leukemia 101% | MALME-3M melanoma 109% | MDA-MB-231 breast 105% | SF-268 CNS 95.9% | SF-295 CNS 105% | SF-539 CNS 105% | M14 melanoma 97.6%

COc1ccc2c(CCCCC(c3ccccc3)c3ccccc3)c3[n+](cc2c1OC)CCc1cc2c(cc1-3)OCO2
active: DU-145 prostate -80% | K-562 leukemia -7.74% | MALME-3M melanoma -80.9% | MDA-MB-231 breast -75.1% | SF-268 CNS -60.7% | SF-295 CNS -84.2% | SF-539 CNS -64.5% | M14 melanoma -76.1%

CCCCCCCCCCCC[n+]1ccccc1
inactive: DU-145 prostate 16% | SF-268 CNS 11.5%
active: K-562 leukemia 6.1% | MALME-3M melanoma 0.501% | MDA-MB-231 breast -2.58% | SF-295 CNS -36.5% | SF-539 CNS -2.41% | M14 melanoma -41.3%

CC(C)[C@@H]1CC[C@]2(CO2)[C@@H]2C(=O)OCC(C(=O)O)=C[C@H]21
active: DU-145 prostate 7.04% | K-562 leukemia 7.2% | MALME-3M melanoma -3.58% | MDA-MB-231 breast 9.95% | SF-268 CNS 1.21% | SF-539 CNS 6.83% | M14 melanoma -48.5%
inactive: SF-295 CNS 22.2%

CCCCCCC1(/C=N/NC(N)=O)NC(=O)NC1=O (stereo unspecified)
inactive: DU-145 prostate 107% | K-562 leukemia 102% | MALME-3M melanoma 103% | MDA-MB-231 breast 110% | SF-268 CNS 99.3% | SF-295 CNS 98.1% | SF-539 CNS 96.3% | M14 melanoma 97.3%

Cc1ccc(N=C2CSc3nnc(-c4csc5c4CCCC5)n3N2)cc1
inactive: DU-145 prostate 25.4% | K-562 leukemia 10.7% | MALME-3M melanoma 70.6% | MDA-MB-231 breast 43% | SF-268 CNS 40.8%
active: SF-295 CNS -6.51% | SF-539 CNS -2.46% | M14 melanoma 5.9%

CCC1(/C=N/NC(N)=S)NC(=O)NC1=O (stereo unspecified)
inactive: DU-145 prostate 112% | K-562 leukemia 109% | MALME-3M melanoma 107% | MDA-MB-231 breast 102% | SF-268 CNS 106% | SF-295 CNS 107% | SF-539 CNS 109%

C=C1C[C@H](O)[C@H](Br)C(C)(C)[C@@]12CCC(C)=C(Cl)C2
active: SF-295 CNS -3.01% | M14 melanoma -19.7%
inactive: DU-145 prostate 22.7% | K-562 leukemia 12.3% | MALME-3M melanoma 38.5% | MDA-MB-231 breast 22.4% | SF-268 CNS 30.9% | SF-539 CNS 34%

Cc1cccc(NC(=O)[C@@H]2c3ccccc3C(=O)N(c3ccc(Cl)cc3)[C@H]2c2ccc(Cl)cc2)n1
inactive: DU-145 prostate 79.8% | K-562 leukemia 47.7% | MALME-3M melanoma 61.1% | MDA-MB-231 breast 32.1% | SF-268 CNS 62.8% | SF-295 CNS 24.1% | SF-539 CNS 71% | M14 melanoma 45.8%

COc1ccc2c(CCc3ccc(Cl)cc3)c3[n+](cc2c1OC)CCc1cc2c(cc1-3)OCO2
inactive: DU-145 prostate 67.5% | K-562 leukemia 33.5% | MALME-3M melanoma 55.5% | MDA-MB-231 breast 66.7% | SF-268 CNS 49% | SF-295 CNS 43.3% | SF-539 CNS 53.1% | M14 melanoma 37.9%

CC(C)c1ccc(/C=N/Nc2nc3ccccc3s2)cc1
inactive: DU-145 prostate 101% | K-562 leukemia 85.5% | MALME-3M melanoma 62.9% | MDA-MB-231 breast 81.6% | SF-268 CNS 99.2% | SF-295 CNS 98.5% | SF-539 CNS 103% | M14 melanoma 94.5%

CCc1cc2c(c3ccc(C(=O)CBr)cc13)CCCC2
inactive: DU-145 prostate 107% | K-562 leukemia 86.4% | MALME-3M melanoma 95.9% | MDA-MB-231 breast 99.8% | SF-268 CNS 92.2% | SF-295 CNS 105% | SF-539 CNS 98.3% | M14 melanoma 107%

Cc1sc2c(c1C)c(=O)nc1c(-c3nc(-c4ccccc4)cs3)n[nH]n12
inactive: DU-145 prostate 104% | K-562 leukemia 94.5% | MALME-3M melanoma 98.1% | MDA-MB-231 breast 93.3% | SF-268 CNS 96.2% | SF-295 CNS 88.7% | SF-539 CNS 96.3% | M14 melanoma 96.2%

O=C1CC(c2ccc(Cl)cc2)c2ncn(-c3cccc(Cl)c3)c2N1 (stereo unspecified)
inactive: DU-145 prostate 62.9% | K-562 leukemia 23.8% | MALME-3M melanoma 53.2% | MDA-MB-231 breast 48.3% | SF-268 CNS 58.2% | SF-295 CNS 47.6% | SF-539 CNS 33% | M14 melanoma 21.6%

COc1ccc(-c2nocc2-c2cc(OC)c(OC)c(OC)c2)cc1
inactive: DU-145 prostate 15.2% | K-562 leukemia 12.8% | MALME-3M melanoma 60.3% | MDA-MB-231 breast 25.8% | SF-268 CNS 39%
active: SF-295 CNS -4.64% | SF-539 CNS 2.52%

Cc1cc(O)c2c(c1)C1OC(=O)CCCCCN1C1=C2C(=O)c2cccc(OC3CC(O)C(O)C(C)O3)c2C1=O (stereo unspecified)
inactive: DU-145 prostate 57.2% | K-562 leukemia 28.3% | MALME-3M melanoma 40.6% | MDA-MB-231 breast 32.7% | SF-268 CNS 90.8% | SF-295 CNS 93.9% | SF-539 CNS 83.5% | M14 melanoma 66.6%
